# Hck-Nef inh: inhibitors of human Hck kinase activated by Nef | 220,000 compounds, 0.68% hits | P08631 | Recombinant Hck-YEEI plus Nef, Z-Lyte FRET kinase assay | inhibition, % at 20 µM;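 active means Hck-Nef kinase inhibition above about 50%, limit read from the data; inactive means inhibition below that limit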;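 further: 0% = DMSO with Hck plus Nef and 100% = Hck alone without Nef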
# Target sequence (P08631 whole entry, looked up): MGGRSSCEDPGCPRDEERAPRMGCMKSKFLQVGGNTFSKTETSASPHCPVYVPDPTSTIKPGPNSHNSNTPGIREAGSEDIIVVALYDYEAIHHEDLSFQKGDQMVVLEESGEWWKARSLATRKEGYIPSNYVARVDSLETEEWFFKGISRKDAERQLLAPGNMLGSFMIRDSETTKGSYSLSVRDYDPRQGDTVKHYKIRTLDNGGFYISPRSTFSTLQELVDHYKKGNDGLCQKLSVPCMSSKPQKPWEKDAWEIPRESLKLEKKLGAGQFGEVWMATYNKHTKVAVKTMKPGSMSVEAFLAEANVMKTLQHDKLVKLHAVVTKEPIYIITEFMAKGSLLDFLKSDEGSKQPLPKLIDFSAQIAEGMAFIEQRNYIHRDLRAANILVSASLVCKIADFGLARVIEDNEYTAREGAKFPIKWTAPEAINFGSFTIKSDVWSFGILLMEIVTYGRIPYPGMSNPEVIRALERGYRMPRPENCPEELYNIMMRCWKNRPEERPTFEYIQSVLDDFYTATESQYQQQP
# eIF4E 4G PPI: inhibitors of eIF4E and eIF4G interaction in translation initiation. inhibition, % at 21.7 µM. TR-FRET eIF4E-eIF4GI(517-606) binding, 2 h. 220,000 compounds, 0.37% hits;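 active means inhibition above about 30%, limit read from the data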;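 further: 0% = full FRET control wells and 100% = background wells lacking eIF4GI fragment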
# 14-3-3 Bad inh: disrupts binding of bovine 14-3-3 zeta to phospho-Bad peptide | inhibition, % at 21.7 µM | 220,000 compounds, 0.71% hits | P63103 | TR-FRET 14-3-3zeta/Dy647-pBad peptide displacement, 1 h | AID 781;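 active means inhibition above about 70%, limit read from the data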;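 further: 0% = full 14-3-3 plus peptide FRET controls and 100% = background without 14-3-3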
# Mcl-1 Bim block: disrupts Bim peptide binding to human Mcl-1 | Q07820 | Bead-based flow cytometry, Bim peptide-Mcl-1 binding | inhibition, % at 10 µM | 190,000 compounds, 0.1% hits; in the data active means inhibition above about 40%;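 further: 0% = no compound tracer wells and 100% = peptide blocker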
# Mcl1-Bid inh: disrupts binding of human Mcl-1 to Bid peptide. Q07820. TR-FRET Mcl-1/Bid-Dy647 peptide binding, 1536-well. inhibition, % at 21.7 µM. 220,000 compounds, 0.97% hits;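 active means compounds that cut the binding signal by more than half at the single screening dose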;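 further: His-tagged Mcl-1 with europium anti-His antibody binding Bid BH3 peptide; 0% = Mcl-1 plus peptide wells and 100% = peptide-only wells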
# Mcl1 Noxa PPI: disrupts binding of human Mcl-1 to Noxa peptide; Q07820; TR-FRET Mcl-1/Noxa peptide binding, 2 h; inhibition, % at 21.7 µM; 220,000 compounds, 1.5% hits;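 active means compounds that cut the protein-peptide binding signal by more than 50% relative to plate controls in a single-dose test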;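 further: His-tagged Mcl-1 with rhodamine Noxa BH3 peptide and terbium anti-His antibody; 0% = Mcl-1 plus Noxa peptide wells and 100% = peptide-only wells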
# * = called active by the depositor; . = not tested or not shown. A selection: hits, their analogues and other compounds. The true share with any hit is near 3.5%.
SMILES,Hck-Nef inh,eIF4E 4G PPI,14-3-3 Bad inh,Mcl-1 Bim block,Mcl1-Bid inh,Mcl1 Noxa PPI
O=C1NC(=O)N(c2ccccc2)C(=O)/C1=C\c1ccc2c3c(cccc13)CC2,4,11,37,-4,12,81*
COc1cc(/C=C2/C(=O)NC(=O)N(c3ccccc3)C2=O)ccc1O,2,3,5,-5,-13,6
Cc1ccc(N2C(=O)NC(=O)/C(=C/c3cnc(-c4ccccc4)nc3)C2=O)cc1C,19,10,17,-1,20,75*
Nc1ccncc1Cl,-46,1,3,-1,-1,13
COc1ccc(N2C(=O)/C(=C/c3cccs3)C(=O)NC2=S)cc1,21,-7,12,.,44,62*
CC(=O)C1C2c3ccccc3OC1(C)N=c1s/c(=C/c3cnn(C)c3)c(=O)n12 (configuration not stated),1,9,1,-2,1,-8
O=C1NC(=O)N(CCC2=CCCCC2)C(=O)/C1=C\c1cccs1,51*,9,4,-3,-56,24
O=C(O)c1cccc2c1NC(C(=O)O)C1CC(Sc3ccccc3[N+](=O)[O-])C(Cl)C21 (configuration not stated),13,26,29,0,1,94*
Cc1ccc(/C=C2\C(=O)NC(=S)N(c3ccccc3F)C2=O)s1,3,20,16,0,19,93*
Cc1ccsc1C(=O)C1CCCN(Cc2ccc(-n3cccn3)cc2)C1 (configuration not stated),14,-2,-15,0,-29,5
CCC(=NCc1cc(OC)cc(OC)c1)c1c(O)n(C)c(=O)n(C)c1=O,9,-4,-2,12,-55,-4
COCCOC(=O)C1=C(N)Oc2c(c(=O)oc3ccccc23)[C@@]12C(=O)Nc1ccccc12,.,5,4,0,-25,3
O=C1NC(=S)N(Cc2ccco2)C(=O)/C1=C\c1cccs1,97*,70*,97*,2,97*,97*
CC(C)(C)C(O)C(Oc1ccc(Cl)cc1)n1cncn1 (configuration not stated),1,9,0,-2,76*,2
CC(C)OP(=O)(O)NC(=O)c1ccccc1,20,1,-10,0,14,8
CCN(CC)P(c1n(C)cc[n+]1C)N(CC)CC,0,1,6,-1,-17,18
CCOC(=O)c1c(-n2c(C)cc(C=C3C(=O)NC(=S)NC3=O)c2C)sc2c1CCCC2,-3,-12,-14,-5,38,80*
O=C1NC(=O)N(c2cccc(Cl)c2)C(=O)/C1=C\c1ccc(Sc2nc3ccccc3[nH]2)o1,9,13,38,-1,-6,52*
COc1ccc(OCC(=O)N2CCN(Cc3ccc(SC)cc3)CC2)cc1,19,2,-7,-2,-1,17
Clc1ccccc1CN1CCN(c2cccc3[nH]ccc23)CC1,8,11,2,.,-25,12
Cc1ccn2nc(S(=O)(=O)Nc3c(F)cccc3F)nc2n1,4,18,3,-6,-39,16
COC(=O)C1C2c3ccccc3OC1(C)N=c1s/c(=C/c3cnn(C)c3C)c(=O)n12 (configuration not stated),11,1,-2,64*,-8,9
O=c1[nH]c(=O)n(-c2ccc(Br)cc2)c(O)c1C=NCCN1CCCCC1,10,93*,0,.,-14,5
Cc1ccc(N2C(=O)NC(=O)/C(=C\c3ccc([N+](=O)[O-])o3)C2=O)cc1,50*,13,47,0,17,70*
O=C(Nc1ccccc1)OC1CN=C(N[N+](=O)[O-])NC1 (configuration not stated),19,-1,-5,2,2,7
Cc1cccc(-n2c(-c3cccs3)nc3ccccc3c2=O)c1,2,1,71*,-1,58*,46
Cc1ccc2c(c1)C1CN(C)CCC1N2C(=O)Nc1cccc(Cl)c1 (configuration not stated),0,-4,3,37,3,99*
COc1ccc(-n2cnc3cc(C(=O)N4CCC5(CC4)OCCO5)ccc32)cc1,6,2,6,-3,0,-14
CC(=O)c1ccc2c(c1)C1C(Cl)C(Sc3ccccc3[N+](=O)[O-])CC1C(C(=O)O)N2 (configuration not stated),25,15,-3,-14,42,110*

# Screens: PubChem BioAssay, several laboratories
